Bioassay records deposited in PubChem BioAssay by Broad Institute.
NOMO-1 viab – STK33 inhibitor candidate reducing NOMO-1 cell viability; NOMO-1 AML viability, CellTiter-Glo luminescence, 72 h; inhibition, % (concentration not given with the values); actives 7.5% (n = 37,000); AID 2330; in the data active = inhibition above about 80%
PD-1 reversal – reversal of PD-1 mediated T-cell inhibition; primary human CD4 T cells, PD-L1 beads, CellTiter-Glo 96 h; activation, % (concentration not given with the values); 29,000 tested, under 10 active; AID 2316; call rule not given here;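 also: 0% = median vehicle wells and 100% = positive control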
STK33 kin inh – blocks human STK33 kinase activity; ADP-Glo luminescence, MBP substrate; inhibition, % at 12.5 µM; actives 0.44% (n = 27,000); AID 2322; in the data active = inhibition above about 20%
Target sequence (Q9BYT3 whole entry, looked up): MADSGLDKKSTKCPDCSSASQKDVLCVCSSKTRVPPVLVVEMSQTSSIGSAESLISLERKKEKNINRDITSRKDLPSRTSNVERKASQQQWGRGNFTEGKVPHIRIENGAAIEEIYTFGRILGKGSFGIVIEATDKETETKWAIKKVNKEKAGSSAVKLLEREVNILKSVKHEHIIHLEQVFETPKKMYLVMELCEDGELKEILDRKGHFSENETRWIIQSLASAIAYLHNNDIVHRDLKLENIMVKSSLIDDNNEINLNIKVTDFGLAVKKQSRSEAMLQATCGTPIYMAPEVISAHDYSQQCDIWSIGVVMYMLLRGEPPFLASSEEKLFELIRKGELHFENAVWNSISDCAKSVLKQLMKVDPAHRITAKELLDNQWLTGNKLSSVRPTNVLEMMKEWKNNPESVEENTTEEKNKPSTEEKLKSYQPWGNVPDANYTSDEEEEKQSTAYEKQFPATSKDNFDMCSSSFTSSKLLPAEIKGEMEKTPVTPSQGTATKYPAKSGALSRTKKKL
Numbers without * were called inactive; · = no result given. Many of the other results were omitted from the sample, so hits are more common in it than they were.

SMILES	NOMO-1 viab	PD-1 reversal	STK33 kin inh
COc1ccc(C2CC(=O)c3ccc(OC)cc3O2)cc1 (stereo not given)	-7	·	5
C[C@@H]1CN([C@H](C)CO)C(=O)c2cc(NC(=O)Cc3cn(C)c4ccccc34)ccc2O[C@@H]1CN(C)Cc1ccc(-c2ccccc2)cc1	112*	·	·
C[C@@H]1CN([C@@H](C)CO)C(=O)c2cccc(NC(=O)Nc3ccc4c(c3)OCO4)c2O[C@H]1CN(C)Cc1ccc(C(=O)O)cc1	14	1	·
COc1ccc(CN(C)C[C@H]2Oc3c(NC(=O)Nc4ccccc4)cccc3C(=O)N([C@@H](C)CO)C[C@H]2C)cc1	2	·	·
C[C@H]1CN([C@@H](C)CO)C(=O)Cc2cc(NC(=O)Nc3ccc(C(F)(F)F)cc3)ccc2O[C@H]1CN(C)Cc1ccccc1	85*	·	-9
COC(=O)c1ccccc1NC(=O)CSc1nc2cc3ccccc3cc2[nH]1	5	·	9
Cc1cc(O)c(Cc2c(O)cc(C)c(C=O)c2O)c(O)c1C	3	-2	-2
CCCN(CCC)C(=O)c1cnn(-c2ccccc2)c1NC(=O)c1ccccc1	10	1	·
CC(=O)Nc1nc(C23CC4CC(CC(C4)C2)C3)cs1	4	0	·
CN(CC(=O)Nc1ccccc1[N+](=O)[O-])S(=O)(=O)c1ccc(Br)cc1	-22	·	-2
N#CC(C(=O)c1cccs1)=C1SCCCS1	39	0	·
C[C@H]1CN([C@@H](C)CO)C(=O)c2cccc(NC(=O)CCCCCC(=O)Nc3ccccc3N)c2O[C@H]1CN(C)CC1CCCCC1	52	2	·
C=C1C(C2(C)C=CC(=O)C(C)(C)C2CC(=O)OC)CC[C@@]2(C)[C@H](c3ccoc3)OC(=O)C3OC132 (stereo not given in full)	110*	·	0
CNC(=O)C1OC(C)(C(C)(C)C)OC1C(=O)NC (stereo not given)	-27	0	·
O=S(=O)(/N=C1\SCCN1S(=O)(=O)c1ccc(Cl)cc1)c1ccc(Cl)cc1	32	0	·
COC(=O)c1c(NC(=O)CC2Sc3ccccc3NC2=O)sc(C)c1C (stereo not given)	5	-1	1
Cn1c(=O)c(C(=O)NCCCO)c(O)c2ccccc21	10	·	2
COC(=O)C1=C(NC(=O)c2ccc(S(=O)(=O)N3CCOCC3)cc2)CCS1	31	3	-2
COc1ccc(NC(=O)C(=O)NCC(=O)Nc2ccc(C)cc2)cc1	18	·	0
Cn1ccc(-c2cccc(NC(=O)Nc3ccccc3)c2)n1	29	0	·
Cn1c(=O)[nH]c(=O)c2c1ncn2CCNCc1ccco1	-20	2	-1
O=C(Nc1ccc(OCc2nc3ccccc3s2)cc1)c1cccc(I)c1	105*	·	-2
C[C@@H]1Oc2c(c(O)c3c(c2C(CC(=O)O)c2ccccc2)OC(C)(C)C=C3)C(=O)[C@H]1C (stereo not given in full)	·	·	-5
NC(=O)N/N=C/c1ccc([N+](=O)[O-])o1	50	·	-6
C=C1C(=O)OC2CC3(C)CCC=C(CO)C3CC12 (stereo not given)	·	·	-9
SMILES	NOMO-1 viab	PD-1 reversal	STK33 kin inh
O=c1cc(NCc2ccccc2)n(-c2ccccc2)c(=O)n1-c1ccccc1	0	0	·
O=C(Nc1ccccc1[N+](=O)[O-])c1cccc(S(=O)(=O)Nc2ccccc2)c1	·	·	0
Cc1onc(-c2ccccc2)c1C(=O)NC1C(=O)N2[C@@H]1SC(C)(C)[C@@H]2C(=O)O (stereo not given in full)	3	·	-1
C/C=C(/C)C(=O)O[C@H]1C=C(C)C[C@H](OC(=O)c2ccc(O)cc2)C2[C@](O)(C(C)C)CC[C@@]21C (stereo not given in full)	122*	-6	-5
C[C@@H]1CN([C@@H](C)CO)C(=O)c2cccc(NC(=O)Nc3ccc(C(F)(F)F)cc3)c2O[C@@H]1CN(C)Cc1ccc(C(=O)O)cc1	-12	1	·
N#CCCN(Cc1ccccc1)C(=O)c1ccccc1[N+](=O)[O-]	3	0	-1
Cc1ccc(-c2nc3ccccc3[nH]2)cc1NC(=O)COc1cccc([N+](=O)[O-])c1	19	-1	9
Cn1c(O)c(C=Nc2cccc(Cl)c2)c2ccccc21	35	-2	·
COc1ccccc1NC(=O)CSc1nnc(-c2ccccc2Cl)n1-c1ccccc1	61	·	-1
O=c1cc(-c2ccccc2)oc2c(O)c(O)ccc12	101*	·	14
C[C@H](CO)N1C[C@H](C)[C@H](CN(C)CC2CCCCC2)Oc2c(NC(=O)Nc3ccc(C(F)(F)F)cc3)cccc2C1=O	116*	-5	·
C[C@H](CO)N1C[C@H](C)[C@H](CN(C)Cc2ccccc2)Oc2ccc(NC(=O)Nc3cccc4ccccc34)cc2C1=O	15	-1	-2
COC(=O)CNC(=O)c1cn(-c2ccccc2)nc1-c1ccc(OC)cc1	113*	0	-2
COC(=O)c1c(NC(=O)c2ccccc2N(C)S(=O)(=O)c2ccccc2)sc2c1CCCC2	117*	-3	2
C[C@H]1CN([C@@H](C)CO)C(=O)Cc2cc(NS(=O)(=O)c3ccccc3)ccc2O[C@H]1CN(C)Cc1ccc(Oc2ccccc2)cc1	70	·	3
O=C(CS(=O)c1ccccc1[N+](=O)[O-])Oc1ccc(Cl)cc1Cl (stereo not given)	69	-4	3
O=C(/C=C/S(=O)(=O)c1ccc(Cl)cc1)c1ccc(F)cc1	120*	-58	7
Cn1nc(-c2ccc(NCc3cccnc3)c([N+](=O)[O-])c2)c2ccccc2c1=O	30	·	1
C[C@H](CO)N1C[C@H](C)[C@H](CN(C)Cc2ccc(Cl)c(Cl)c2)Oc2c(NC(=O)Nc3cccc4ccccc34)cccc2C1=O	107*	-5	·
COc1ccc(OC)c(C2Nc3nc4ccccc4n3C(C)=C2C(=O)Nc2ccc(C)cc2C)c1 (stereo not given)	85*	-1	-1
Cc1[nH]c2ccccc2c1C(=O)CSc1nc2sc(C)c(C)c2c(=O)n1-c1ccccc1	100*	-1	1
O=C1C(=O)N(CCCn2ccnc2)C(c2cccc(Br)c2)C1C(=O)c1ccco1 (stereo not given)	-5	2	-2
COc1ccc(S(=O)(=O)Nc2ccc3c(c2)CC(=O)N([C@@H](C)CO)C[C@H](C)[C@@H](CN(C)Cc2ccc(-c4ccccc4)cc2)O3)cc1	125*	·	10
Cc1ccc(S(=O)(=O)N(C)CCCc2nc3ccccc3[nH]2)cc1	27	·	-2
COc1ccc(NC(=O)Nc2ccc3c(c2)CC(=O)N([C@H](C)CO)C[C@H](C)[C@H](CN(C)Cc2ccc(C(=O)Nc4ccccc4N)cc2)O3)cc1	127*	-4	·
COc1ccc2nc(SCC(=O)NC3CCCCCC3)[nH]c2c1	22	0	-6
C[C@@H]1CN([C@H](C)CO)C(=O)Cc2cc(NC(=O)Nc3ccc(C(F)(F)F)cc3)ccc2O[C@@H]1CN(C)Cc1ccccc1	118*	-3	4
